The source of these data is PubChem BioAssay (NCATS).

Where “and” joins values, the source holds several entries; their conditions need not be identical. Equal values may be shown once. Results filed as inconclusive are left out. Values without a mark were called inactive. Calls of active or inactive are those of the source. Calls come from the whole dose curve; as a rule, active = well fitted cell-killing curve with a large enough effect; inconclusive = small, poorly fitted or top-dose-only effect; inactive = flat fitted curve, though single readings scatter.
% is set by controls: 0 for no effect and ±100 for the full control effect.

This test is described as follows: Cellular viability qHTS for adrenocortical cancer (ACC) cell line SW-13 (AID 1963989).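 For activity (max response): cells grown in serum-free medium with ITS supplement.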 Note: nearly all actives have a fitted effect of over 65% in size. The note with it: SW-13 ACC cells viability, CellTiter-Glo, 48 h; activity (max response): active compounds read low. The method, boiled down:
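IC50 and maximal-response values come from four-parameter logistic fits of titration data. SW-13 cells in serum-free medium received compounds (up to 46 uM final) for 48 h before CellTiter-Glo luminescence.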
On the technique in general: In qHTS, concentration-response curves come from the screen itself.
Regarding `Cc1c(Cn2ccnc2)c2ccccc2n1CCC(=O)O`, the activity (max response) is 15.3%.

Take `C/C(O)=C(\C#N)C(=O)Nc1ccc(C(F)(F)F)cc1`: the activity (max response) is -8.43%.

Turning to `CN1CCN(C2=Nc3ccccc3Oc3ccc(Cl)cc32)CC1`, the activity (max response) is -13.7%.

Consider `OC1CCC([C@H](O)C[C@H]2c3c(F)cccc3-c3cncn32)CC1` (stereo not given in full), for which the activity (max response) is -0.756%.

Regarding `CC(C)OC(=O)[C@H](C)N[P@](=O)(OC[C@H]1O[C@@H](n2ccc(=O)[nH]c2=O)[C@](C)(F)[C@@H]1O)Oc1ccccc1`, the Potency is 3.98 µM (active).

Consider `CC(/C=C1\SC(=S)N(CC(=O)O)C1=O)=C\c1ccccc1`, for which the activity (max response) was 4.22%.

Consider `CS(=O)(=O)N1CCN(Cc2cc3nc(-c4cccc5[nH]ncc45)nc(N4CCOCC4)c3s2)CC1`, for which the Potency was 17.8 µM (active).

For `CC(C)OC(=O)c1cc2c(OCC(O)CNC(C)(C)C)cccc2[nH]1` (stereo not given), the activity (max response) is -10.4%.

As for `C[C@]12CC[C@H]3[C@@H](CCC4=CC(=O)CC[C@@]43C)[C@@H]1CC[C@@H]2C(=O)CO`, the activity (max response) is -8.44%.

Take `Cn1ncc(Cl)c1-c1cc(C(=O)N[C@H](CN)Cc2cccc(F)c2)sc1Cl`: the activity (max response) is -8.31%.

Consider `COc1ccc2nc(NC(=O)Nc3ccccc3)sc2c1`, for which the activity (max response) is -20%.

With `C[C@H](Nc1ncnc2nc[nH]c12)c1cc2ccc(F)cc2nc1-c1ccccn1`, the activity (max response) was -8.13%.

For `C/C(=C\C(=O)Nc1ccccc1C(=O)O)c1ccc2ccccc2c1`, the Potency is 12.6 µM (active).

With `CC1Cc2ccccc2N1C(=O)Cc1nc(N2CCOCC2)cc(=O)[nH]1` (stereo not given), the activity (max response) is -14.8%.

Consider `CC1=C(C(=O)OC(C)C)C(c2cccc([N+](=O)[O-])c2)C(C(=O)OC2CN(C(c3ccccc3)c3ccccc3)C2)=C(N)N1` (stereo not given), for which the activity (max response) is -4.04%.

Consider `Cc1cc(C)c(/C=C2\C(=O)Nc3ccccc32)[nH]1`, for which the activity (max response) was 5.7% and 12.2%.

As to `O=C(Nc1cccc(C(F)(F)F)c1)c1cccc2cc(Oc3cc(CO)ncn3)ccc12`, the activity (max response) was 9.86%.

Take `COC(=O)[C@H]1[C@H]2C[C@@H]3c4[nH]c5cc(OC)ccc5c4CCN3C[C@H]2C[C@@H](OC(=O)COc2ccc(OC)cc2)[C@@H]1OC`: the activity (max response) was -9.25%.

`CN1CCC(OC(c2ccccc2)c2ccccc2)CC1`: the activity (max response) is 0.851%.

Regarding `O=C(O)CNC(=O)c1ncc(-c2cccc(Cl)c2)cc1O`, the activity (max response) was 5.73%.

`O=C(CCCCCCCCC#CI)Oc1ccccc1`: the activity (max response) was -0.224%.

Turning to `C[C@H](NC(=O)[C@H]1NCC[C@@H]1O)c1ccc(-c2noc(CCC3CCCC3)n2)cc1`, the activity (max response) was -20.3%.

Take `Cc1c(Cl)cccc1Nc1ccccc1C(=O)O`: the activity (max response) was -8.75%.

`Cc1cc2nc3c(=O)[nH]c(=O)nc-3n(C[C@H](O)[C@H](O)[C@H](O)CO)c2cc1C`: the activity (max response) is 8.72%.

Take `CCCCCOc1ccc(C2SC(=O)NC2=O)cc1OCC` (stereo not given): the activity (max response) was -6.25%.

Regarding `C=CC(=O)N1C[C@H](Nc2ncnc3[nH]ccc23)CC[C@@H]1C`, the activity (max response) is -23.7%.

With `O=C(CCN1CCN2CCCC2C1)N1c2ccccc2Sc2ccc(Cl)cc21` (stereo not given), the activity (max response) was -13.8%.

On to `Cc1cc(CC(=O)O)c(C)n1-c1ccc(Cl)cc1`, for which the activity (max response) was 4.84%.

With `CNCCCN1c2ccccc2CCc2ccccc21`, the Potency is 20.6 µM (active).

Regarding `CN1CCCCC1CCN1c2ccccc2Sc2ccc(S(C)=O)cc21` (stereo not given), the activity (max response) was -6.63%.

`CC(=O)[C@H]1CC[C@H]2[C@@H]3C=CC4=CC(=O)CC[C@@]4(C)[C@@H]3CC[C@]12C`: the activity (max response) is -20.4%.

For `COc1cc2c(NC3CCN(C4CCCCC4)CC3)nc(N3CCCN(C(C)C)CC3)nc2cc1OCCCN1CCCCC1`, the Potency is 3.16 µM (active).

For the molecule `COc1cc2c3c(n(CCCN4CCOCC4)c(=O)c2cc1OC)-c1cc2c(cc1C3=O)OCO2`, the Potency was 2.51 µM (active).

As for `CCOCOC[C@H](C[C@H](C)C(=O)NO)NC(=O)c1ccc(Oc2ccccc2)cc1`, the activity (max response) is -8.03%.

Take `O=C1C(CCS(=O)c2ccccc2)C(=O)N(c2ccccc2)N1c1ccccc1` (stereo not given): the activity (max response) is 7.53%.

For the molecule `COc1ccc(-c2cnc3c(-c4cccc5ncccc45)cnn3c2)cc1`, the activity (max response) was 5.61%.

Regarding `C[C@H]1C[C@@H]2[C@H]([C@@H](O)C[C@@]3(C)[C@H]2CC[C@]3(O)C(=O)CO)[C@@]2(C)C=CC(=O)C=C12`, the activity (max response) was 8.4% and 9.49%.

Take `Cc1ccc(Nc2cc(N[C@@H]3CCCC[C@@H]3N)nnc2C(N)=O)nc1C`: the activity (max response) was -5.27%.

On to `Cc1cc(O)c(-c2ccc([C@@H](C)CN)cc2)c2c1[nH]c(=O)c1sccc12`, for which the activity (max response) is -7.01%.

Regarding `Nc1ccc(S(=O)(=O)Nc2ccc(Cl)nn2)cc1`, the activity (max response) was 1.77%.
